Laboratory results published in PubChem BioAssay AID2380 (Sanford-Burnham Center for Chemical Genomics, 2010).
Hit rate of the full screen: of about 330,000 compounds, about 960 (0.29%) were called active. The sample as a whole holds a higher share of actives than the screen did. A number with no mark means an inactive call.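 Rule for the calls: active = compounds whose signal lies at least 3.5 SD above the mean of all wells on their plate; inactive = the rest.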

Experiment: inducers of MIN6 beta-cell proliferation, primary screen, ATP luminescence, uHTS (AID 2380);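 note: 0% = DMSO-treated cells in low-serum medium and 100% = 10% serum control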
Conditions: MIN6 cells proliferation, ATPlite luminescence, 48 h; at 10 µM; hits give high values; 100% = growth in 10% serum; cells starved in 0.2% serum
In the case of CC[C@@H]1Cc2cc(O)ccc2C2=C1c1ccc(O)cc1C[C@H]2CC, the proliferation is reported as -8.09%. In the case of COCCCNC(=O)Cn1c(=O)n(Cc2ccccc2Cl)c(=O)c2cc(OC)c(OC)cc21, the proliferation is reported as -2.84%. For COc1cccc(NC(=O)C2CCCN(c3ncnc4c3nc3n4CCCCC3)C2)c1 (stereo unspecified), the proliferation was 5.62%. With Cc1ccc(O)c(NC(=O)c2cc(-c3ccco3)on2)c1 the proliferation was -1.09%. O=C(Nc1ccccc1N1CCCC1)c1ccc2ccccc2c1 gave a proliferation of -2.88%. Compound COc1ccc(N2CCN(C(CNS(=O)(=O)c3ccc(C)cc3)c3ccccc3)CC2)cc1 (stereo unspecified) has a proliferation of -4.55%. O=C(/C=C/Nc1ccccc1)c1cnc(-c2ccccc2)s1 showed a proliferation of -1.21%. In the case of COc1cccc(CNC(=O)CCC2CCCN(C(=O)c3ccoc3C)C2)c1 (stereo unspecified), the proliferation is reported as 12.3% (active). O=C(Nn1c(-c2ccc(Cl)cc2)nc2ccccc2c1=O)c1cccnc1Cl gave a proliferation of -0.79%. With CCOC(=O)N1CCN(C(=O)c2cn(C)c3ccc(S(=O)(=O)N4CCCC4)cc3c2=O)CC1 the proliferation was -0.22%. Work on CC(=O)CC(CC(=O)NC1CCCCC1)c1ccccc1 (stereo unspecified) yielded a proliferation of 0.52%. In the case of CC(=O)c1cccc(NC(=O)COc2ccc(S(=O)(=O)N3CCOCC3)cc2)c1, the proliferation is reported as 10.6% (active). In the case of COc1ccc(C(=O)CCC(=O)Nc2ccc(Cl)cc2)cc1, the proliferation is reported as -2.97%. For COc1ccccc1N=C(C)C1=C(O)COC1=O, the proliferation was -1.39%. In the case of CCCCOC(=O)Nc1sc2nc(C)cc(C)c2c1-n1cccc1, the proliferation is reported as 0.21%. COCCN(C(=O)CCC(=O)Nc1nccs1)C(C(=O)NC(C)(C)C)c1ccc(Cl)cc1 (stereo unspecified) showed a proliferation of 5.62%. Work on CN(C(=O)CSc1nnc(-c2n[nH]c3ccccc23)o1)c1ccccc1 yielded a proliferation of 0.29%. Work on CCOc1ccc(-n2c(SCC(=O)Nc3cc(C(=O)O)ccc3Cl)nc3ccccc3c2=O)cc1 yielded a proliferation of -1.58%. For N#Cc1cccc(CN2CCC(=O)N([C@H](CO)c3ccccc3)CC2)c1, the proliferation was 14.7% (active). Compound O=C(CN1CCN(c2ccc(F)cc2)CC1)Nc1cccc(C(F)(F)F)c1 has a proliferation of -3.27%. Work on O=C(OCCN1CCOCC1)C1(c2ccccc2)CCCCC1 yielded a proliferation of 5.6%. In the case of CCn1c(=O)n(CC)c2cc(N3CCCC3)c(NC(=O)c3ccccc3Br)cc21, the proliferation is reported as 13.7% (active). COc1ccc(N(CC(=O)Nc2cc(OC)cc(OC)c2)S(=O)(=O)c2c(C)n[nH]c2C)cc1 showed a proliferation of -2.27%. In the case of CCOc1ccccc1NC(=O)Nc1cc(OC)ccc1OC, the proliferation is reported as 7.28% (active). For Cc1ccc(S(=O)(=O)N2CCCCC2)cc1C(=O)N1CCN(CCO)CC1, the proliferation was 12.6% (active). In the case of CN1C(=O)[C@H]2[C@@H](C3CC3)N3C(=O)CN(Cc4ccccc4)C(=O)[C@@]3(C)[C@H]2C1=O, the proliferation is reported as 3.27%. In the case of Cc1ccc(OCC(=O)Nc2ccc(NC(=O)c3cccs3)cc2)c(C)c1, the proliferation is reported as 0%. In the case of CCCCNC(=O)OCCSCCS(=O)(=O)c1ccc(Cl)cc1, the proliferation is reported as -0.91%. Work on COc1ccc(CNC(=O)C(C)n2nc(C)c3c(C)n(-c4ccccc4)nc3c2=O)c(OC)c1 (stereo unspecified) yielded a proliferation of 0.39%. In the case of CC1CN(C(=O)CCC(=O)NCc2cccnc2)c2ccccc2O1 (stereo unspecified), the proliferation is reported as -2.56%. Work on CN=C1SC(C(=O)O)CC(=O)N1C (stereo unspecified) yielded a proliferation of -0.72%. For Cc1ccc(S(=O)(=O)N2CCN(C(=O)c3ccccc3-c3nc4ccccc4s3)CC2)c(C)c1, the proliferation was -1.73%. With O=C(CN1CCN(c2ccc(Cl)cc2)CC1)c1ccccc1 the proliferation was -0.29%. CCOC(=O)C(C)n1nc(-c2ccccc2)c2ccccc2c1=O (stereo unspecified) gave a proliferation of 4.32%. COc1ccc(OCC(=O)OCCN(C)C)cc1 gave a proliferation of 0.06%. Work on CC1(C)SC2c3ccccc3C(=O)N2[C@@H]1C(=O)NCc1ccco1 (stereo partly specified) yielded a proliferation of 0.14%. Compound COc1ccc(NC(=O)CNc2cc(S(=O)(=O)N3CCOCC3)ccc2N2CCOCC2)c(OC)c1 has a proliferation of -0.63%. Compound O=C(C1CCN(C2CCN(Cc3cccc4c3OCO4)CC2)CC1)N1CCOCC1 has a proliferation of 1.29%. In the case of O=C(O)CC(SCC(=O)Nc1ccc(Br)cc1)C(=O)O (stereo unspecified), the proliferation is reported as -0.34%. CCOC(=O)C1(Cc2ccccc2C)CCCN(C(=O)CCc2c(C)noc2C)C1 (stereo unspecified) showed a proliferation of 0.64%. With CC1CCN(C(=O)/C(=C\c2ccccc2)NC(=O)c2ccccc2)CC1 the proliferation was 2.17%. In the case of COCCNc1nc(-c2ccccc2)nc2c1oc1ccccc12, the proliferation is reported as 6.28% (active). For O=C(CSc1nc2ccccc2[nH]1)N/N=C/C=C\c1ccccc1[N+](=O)[O-], the proliferation was 6.1% (active). In the case of CCOC(=O)c1c(NC(=O)CCl)sc(C(=O)N(CC)CC)c1C, the proliferation is reported as -3.42%. With O=c1[nH][nH]c(C(F)(F)F)c1C=NCc1ccccc1Cl the proliferation was -0.46%. For CCCC(NCC(=O)Nc1ccccc1C(=O)NC1CC1)c1ccccc1 (stereo unspecified), the proliferation was -0.98%. For CCn1c(=O)c([N+](=O)[O-])c(NCc2ccc3c(c2)OCO3)c2ccccc21, the proliferation was 8.6% (active). COC(=O)C(C(=O)Nc1cccc(C)n1)C1CCCCCC1 (stereo unspecified) showed a proliferation of 0%. Compound CC1(C)C2CC=C(/C=N/NC(=O)c3ccc(Cl)cc3)C1C2 (stereo unspecified) has a proliferation of -2.07%. Compound COc1ccc(NS(=O)(=O)c2ccc(N3CCOCC3)c(NC(=O)c3ccccc3Br)c2)cc1 has a proliferation of 5.36%. Cc1ccc(-n2c(SCC(=O)N/N=C/C=C/c3ccccc3[N+](=O)[O-])nc3ccccc3c2=O)cc1 gave a proliferation of -2.84%. With CC(=O)NC(C)(C)C1CC=C(C)/C(=N\O)C1 (stereo unspecified) the proliferation was -0.3%. In the case of Cc1ccc(OCC(=O)NNC(=S)NCc2ccccc2)cc1, the proliferation is reported as 1.61%. Work on O=S(=O)(NCc1ccc(Cl)cc1Cl)c1cccs1 yielded a proliferation of -2.31%. CCC1(CC)NC(=O)N(CC(=O)OCC(=O)Nc2ccc(C(F)(F)F)cc2)C1=O gave a proliferation of -0.99%. With COc1ccccc1N(C)C(=O)c1cc(S(=O)(=O)N2CCc3ccccc32)cn1C the proliferation was -2.09%.
